Results published in the supplement of paper PMC10338343.
± gives the standard deviation. The full ranking holds about 8,200 sequences; the median of “pre-steady-state target cleavage rate” is about 0.024, and the highest 2% start at about 1.3. The full list was thinned out, with the highest values kept by preference.

System: MIWI (PIWIL1) piRISC loaded with L1MC piRNA (30 nt)
Assay: pre-steady-state target cleavage rate (min^-1); MIWI and MILI are mouse PIWI proteins and EfPiwi is from a freshwater sponge; tags in brackets are library labels; higher = faster piRNA-guided slicing of the target
Conditions: guide: L1MC piRNA 5'p-UAACUAAAUACUAUGCAAGCUGUAGGUCCU
Protocol: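 Cleave-'n-Seq: a library of target RNAs (target site embedded in constant flanks, ACAGCATTCCGCGTTAGTGATATCCG... 5' flank; DNA-blocked outside the site) at 0.1 nM was incubated with 1 nM active mouse MILI or MIWI piRISC (synthetic 5'-monophosphorylated piRNA guide) with or without 500 nM mouse GTSF1 at 33 °C for 1 min to 16 h. Uncleaved targets were sequenced and normalised to non-target controls, and the pooled three trials were fitted to a burst-and-steady-state model to give the pre-steady-state cleavage rate (min^-1; k3 is constrained to at most 1e-4). Sequence is the target site only; target names encode pairing extent (gX:gY) and contiguous / 1-mismatch / 2-mismatch / bulge geometry. Fits with R² ≤ 0 are excluded.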

[1] = auxiliary factor: 500 nM mouse GTSF1
[2] = auxiliary factor: none (no GTSF1)

Sequence | pre-steady-state target cleavage rate [1] | pre-steady-state target cleavage rate [2]
UCGAGCAACAGCUUGCAUAGUAUUUAGUUA | 1.29 ± 0.044 | 0.076 ± 0.013
UGGACCUAGUCCUUGCAUAGUAUUUACAAA | 0.0221 ± 0.0084 | –
UCCACCUACACCUUGCAUAGAAUUUAGUUA | 0.337 ± 0.066 | 0.0107 ± 0.003
UCCUGGAUGUGCUUGGAUACUAUUUAGUUA | 0.031 ± 0.011 | 0.0033 ± 0.0029
UCCUGCUACAGCUUGCAUAGUUAUUACAAA | 0.0101 ± 0.0052 | –
AGGACCAACAGCUUGCAUAGUAUUUAGUUA | 1.4 ± 0.05 | 0.122 ± 0.021
UCCUGCUACAGGUUGCAUAGUAUUUAGUUA | 1.03 ± 0.037 | 0.0257 ± 0.0052
UGGAGCUACAGCUUGCAUAGUAUUUAGUUA | 1.25 ± 0.045 | 0.0783 ± 0.012
UGGACCUACAACUUGCAUAGUAUUUAGUUA | 1.5 ± 0.062 | 0.08 ± 0.013
UCGACCAACAGCUUGCAAAGUAUUUAGUUA | 1.29 ± 0.043 | 0.0448 ± 0.01
UCCUCGUACAGCUUGCAUAGUAUUUAGUUA | 1.46 ± 0.043 | 0.0602 ± 0.01
UCCUCCAACAGCUUGGAUAGUAUUUAGUUA | 1.3 ± 0.053 | 0.0527 ± 0.0092
UCCUGGAACAGCUAGCAUAGAAUUUAGUUA | 0.209 ± 0.02 | 0.0115 ± 0.0043
UGGAGCUACACCUUGCAUAGUAUUUAGUUA | 1.12 ± 0.051 | 0.0597 ± 0.0097
UCCUGGUACAGCUUGCAUAGUAUUUAGCUA | 0.00692 ± 0.0039 | –
UCCUGGAACAGCUUGCAUACAAUUUAGUAA | 0.0102 ± 0.0056 | –
UGCUCCUACAGCUUGCAUAGUAUUUAGUAA | 1.07 ± 0.045 | 0.0382 ± 0.0079
UGGUCCUACAGCUUGGAUAGUAUUUAGUUA | 1.22 ± 0.038 | 0.0568 ± 0.0069
UCGACCUACAGCUUGAAUAGUAUUUAGUUA | 1.48 ± 0.05 | 0.0397 ± 0.0067
UCCUCGAUCAGCUUGCAUAGUAUUUAGAAA | 0.422 ± 0.044 | 0.00569 ± 0.0022
UCCAGCCUACAGCUUGCAUAGUAUUUAGUUA | 1.32 ± 0.062 | 0.0623 ± 0.0092

Sequence | pre-steady-state target cleavage rate [1] | pre-steady-state target cleavage rate [2]
UCGUCCUACAGCUUGCUUAGUAUUUAGUUA | 1.43 ± 0.047 | 0.0358 ± 0.0073
UCCUGGAUGUCGAACGUAAGUAUUUAAUUA | < 0.0001 | –
AGGACCUACAGCAUGCAUAGUAUUUAGUAA | 0.986 ± 0.075 | 0.0556 ± 0.014
UCCUGGUACAGGAAGCAUAGUAUUUAGUAA | 0.0592 ± 0.011 | –
AGGUGCUACAGCUUGCAUAGUAUUUAGUUA | 1.23 ± 0.064 | 0.0832 ± 0.016
UCGACCUACACCUUGCAUAGUAUUUAGUUA | 1.15 ± 0.046 | 0.0525 ± 0.008
UCGACCUACAGCUAGCAUAGUAUUUAGUUA | 1.28 ± 0.053 | 0.0292 ± 0.0072
AGGACCUACAGCUUGCAAAGUAUAUAGUUA | 0.667 ± 0.049 | 0.0238 ± 0.0054
UCGACCUACAGCUUGCAAAGUAUAUAGUUA | 0.855 ± 0.055 | 0.0157 ± 0.0033
UCCUGGAUCAGCAUGCAUAGUAUUUUGUUA | 0.517 ± 0.03 | 0.00866 ± 0.003
UGGACCUACAGCUUGGAUAGUAUUUAGAUA | 0.427 ± 0.05 | 0.0235 ± 0.0046
UCCACCUACAGCUUUGCAUAGUAUUUAGUUA | 0.885 ± 0.054 | 0.0278 ± 0.0062
AGGACCUACCAGCUUGCAUAGUAUUUAGUUA | 1.17 ± 0.069 | 0.0704 ± 0.014
UCCUGGAAGUCCUUGCAUAGUAUUUAGUUA | 0.175 ± 0.02 | 0.0104 ± 0.0031
UCCUGCUACAGCAUGCAUAGUAAUUAGUUA | 0.73 ± 0.077 | 0.00723 ± 0.0026
UGGACCUCACAGCUUGCAUAGUAUUUAGUUA | 1.46 ± 0.084 | 0.0711 ± 0.014
AGGACCUACAACUUGCAUAGUAUUUAGUUA | 1.08 ± 0.031 | 0.0712 ± 0.011
AGGACCUACUGCUUGCAUAGUAUUUAGUUA | 1.21 ± 0.049 | 0.0777 ± 0.012
UCCUGCUACAGCUUGCAUAGUAUUUAGUCUA | 0.156 ± 0.025 | 0.00747 ± 0.0028
UGGACCUACAGCUUGCAUAGUAUUAGUUA | 0.172 ± 0.032 | 0.00299 ± 0.0019
UCGACCUACAGCUCUGCAUAGUAUUUAGUUA | 1.32 ± 0.067 | 0.0476 ± 0.0099

Sequence | pre-steady-state target cleavage rate [1] | pre-steady-state target cleavage rate [2]
UCGACCUACAGCUUGCAUGUAUUUAGUUA | 0.479 ± 0.05 | 0.00292 ± 0.0025
UCGACCUACAGCUUGCUAUAGUAUUUAGUUA | 0.0661 ± 0.018 | –
UGGACGUACUGCUUGCAUAGUAUUUAGUUA | 1.01 ± 0.051 | 0.056 ± 0.0091
UGGACCUUCAGCUUGGAUAGUAUUUAGUUA | 1.59 ± 0.068 | 0.0597 ± 0.011
AGGACCUACAGCUAGCAUAGUAAUUAGUUA | 0.745 ± 0.06 | 0.0091 ± 0.0021
ACCUCCUACAGCUUGCAUAGUAUUUAGUUA | 1.35 ± 0.052 | 0.0784 ± 0.012
UCGACCUACAGCAUUGCAUAGUAUUUAGUUA | 1.19 ± 0.082 | 0.0581 ± 0.012
UCCUGGAACAGCUUGCUAUGUAUUUAGUUA | 0.0729 ± 0.011 | 0.00814 ± 0.0024
UCCUGGAUCAGCUCUGCAUAGUAUUUAGUUA | 0.985 ± 0.054 | 0.0138 ± 0.0041
UCCUCCUACAGGAUGCAUAGUAUUUACAAA | 0.253 ± 0.041 | –
UCCUGGAUGAGCUUGCAUAGUAUAUUAGUUA | 0.464 ± 0.04 | 0.00823 ± 0.004
AGGACCUUCAGCUUGCAUAGUAUUUAGUUA | 1.32 ± 0.056 | 0.0842 ± 0.013
UCCUGCUUCAGCUUGGAUAGUAUUUAGUUA | 1.18 ± 0.078 | 0.049 ± 0.0081
UCGAGCUAGAGCUUGCAUAGUAUUUAGUUA | 0.962 ± 0.051 | 0.0483 ± 0.0092
UCCUGGUAUAGCUUGCAUAGUAUUUAGUUA | 1.02 ± 0.043 | 0.0597 ± 0.012
AGGACCUUCAGCUUGCAUAGUAUUUUCAAA | 0.311 ± 0.038 | 0.00593 ± 0.0032
AGGACCUACAGCUUGCAUAGUAGUUUAGUUA | 0.47 ± 0.036 | 0.0209 ± 0.006
UCCUGGUUGUGCUUGCAUAGUAUUUAGUAA | 0.2 ± 0.022 | 0.0175 ± 0.0053
UCCUGCUACAGCUUGCAUUAGUAUUUAGUUA | 0.0188 ± 0.0083 | –
AGGGACCUACAGCUUGCAUAGUAUUUAGUUA | 1.31 ± 0.086 | 0.102 ± 0.021
